Reference: PubChem BioAssay AID1159580 (chemical genetic matrix, 2015)
Screen size: about 5,500 compounds; about 2,000 (36%) were called active. Inconclusive results (about 18%) are left out. No stated cut-off is given here; in the data, active means normalized growth mostly below about 0.91 (no sharp cut-off); inconclusive means no clear call, values can overlap the other calls; inactive means mostly above about 0.92. This is one part of the list.

Assay: chemical genetic growth profiling, strain panel (AID 1159580);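 further: tested at 20 µM; growth read once vehicle control cultures reached saturation at 30 °C; 1 = growth at the plate median or of vehicle wells; lower values mean less growth of the strain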
Details: growth OD

Measured: normalized growth

CN(C)C(=S)SSC(=S)N(C)C
active: S. cerevisiae deletion strains, locus YJR075W, strain HOC1, hits give low values 0.0622 | S. cerevisiae deletion strains, locus YKL009W, strain mrt4, hits give low values 0.657 | S. cerevisiae deletion strains, locus YKL068W, hits give low values 0.055 | S. cerevisiae deletion strains, locus YKL085W, strain MDH1 (second series), hits give low values 0.0509 | S. cerevisiae deletion strains, locus YKL085W, strain MDH1, hits give low values 0.0509 | S. cerevisiae deletion strains, locus YKL160W, strain elf1, hits give low values 0.0619 | S. cerevisiae deletion strains, locus YKL190W, strain CNB1, hits give low values 0.0467 | S. cerevisiae deletion strains, locus YKR001C, strain vps1, hits give low values 0.061 | S. cerevisiae deletion strains, locus YKR026C, strain gcn3, hits give low values 0.0601 | S. cerevisiae deletion strains, locus YKR091W, strain srl3, hits give low values 0.058 | S. cerevisiae deletion strains, locus YLL001W, strain dnm1, hits give low values 0.0595 | S. cerevisiae deletion strains, locus YLL026W, hits give low values 0.0612 | S. cerevisiae deletion strains, locus YLL041C, strain sdh2, hits give low values 0.0559 | S. cerevisiae deletion strains, locus YLR027C, strain aat2, hits give low values 0.0546 | S. cerevisiae deletion strains, locus YLR039C, strain RIC1, hits give low values 0.0839 | S. cerevisiae deletion strains, locus YLR058C, strain SHM2, hits give low values 0.048 | S. cerevisiae deletion strains, locus YLR102C, strain apc9, hits give low values 0.0608 | S. cerevisiae deletion strains, locus YLR113W, strain HOG1, hits give low values 0.126 | S. cerevisiae deletion strains, locus YLR221C, strain rsa3, hits give low values 0.0608 | S. cerevisiae deletion strains, locus YLR258W, strain gsy2, hits give low values 0.0595 | S. cerevisiae deletion strains, locus YLR262C, strain YPT6 (second series), hits give low values 0.0761 | S. cerevisiae deletion strains, locus YLR262C, strain YPT6, hits give low values 0.0956 | S. cerevisiae deletion strains, locus YLR268W, strain sec22, hits give low values 0.0648 | S. cerevisiae deletion strains, locus YLR320W, strain mms22, hits give low values 0.0851 | S. cerevisiae deletion strains, locus YLR330W, strain CHS5, hits give low values 0.0523 | S. cerevisiae deletion strains, locus YLR342W, strain FKS1 (second series), hits give low values 0.0636 | S. cerevisiae deletion strains, locus YLR342W, strain FKS1, hits give low values 0.0632 | S. cerevisiae deletion strains, locus YLR357W, strain rsc2, hits give low values 0.117 | S. cerevisiae deletion strains, locus YLR370C, strain arc18, hits give low values 0.0609 | S. cerevisiae deletion strains, locus YLR371W, strain rom2, hits give low values 0.0607 | S. cerevisiae deletion strains, locus YLR384C, strain iki3, hits give low values 0.0593 | S. cerevisiae deletion strains, locus YLR418C, strain cdc73, hits give low values 0.0915 | S. cerevisiae deletion strains, locus YML016C, strain PPZ1, hits give low values 0.0487 | S. cerevisiae deletion strains, locus YML032C, strain rad52, hits give low values 0.0671 | S. cerevisiae deletion strains, locus YML120C, strain ndi1, hits give low values 0.0572 | S. cerevisiae deletion strains, locus YML124C, strain tub3, hits give low values 0.0583 | S. cerevisiae deletion strains, locus YMR058W, strain fet3, hits give low values 0.0575 | S. cerevisiae deletion strains, locus YMR078C, strain ctf18, hits give low values 0.0701 | S. cerevisiae deletion strains, locus YMR125W, strain sto1, hits give low values 0.0716 | S. cerevisiae deletion strains, locus YMR129W, hits give low values 0.0557 | S. cerevisiae deletion strains, locus YMR205C, strain PFK2, hits give low values 0.0852 | S. cerevisiae deletion strains, locus YMR223W, strain ubp8, hits give low values 0.062 | S. cerevisiae deletion strains, locus YMR231W, strain pep5, hits give low values 0.0656 | S. cerevisiae deletion strains, locus YMR263W, strain SAP30, hits give low values 0.0571 | S. cerevisiae deletion strains, locus YMR307W, strain GAS1, hits give low values 0.108 | S. cerevisiae deletion strains, locus YNL067W, strain RPL9B, hits give low values 0.0475 | S. cerevisiae deletion strains, locus YNL071W, strain lat1, hits give low values 0.0591 | S. cerevisiae deletion strains, locus YNL128W, strain TEP1, hits give low values 0.0618 | S. cerevisiae deletion strains, locus YNL153C, strain GIM3, hits give low values 0.0449 | S. cerevisiae deletion strains, locus YNL183C, strain NPR1, hits give low values -0.000652 | S. cerevisiae deletion strains, locus YNL209W, strain ssb2, hits give low values 0.0584 | S. cerevisiae deletion strains, locus YNL233W, strain BNI4, hits give low values 0.0527 | S. cerevisiae deletion strains, locus YNL248C, strain rpa49, hits give low values 0.0732 | S. cerevisiae deletion strains, locus YNL250W, strain rad50, hits give low values 0.0632 | S. cerevisiae deletion strains, locus YNL271C, strain bni1, hits give low values 0.0624 | S. cerevisiae deletion strains, locus YNL298W, strain CLA4, hits give low values 0.0589 | S. cerevisiae deletion strains, locus YNL307C, strain MCK1, hits give low values 0.0687 | S. cerevisiae deletion strains, locus YNL322C, strain KRE1 (second series), hits give low values 0.0642 | S. cerevisiae deletion strains, locus YNL322C, strain KRE1, hits give low values 0.0479 | S. cerevisiae deletion strains, locus YNR049C, strain mso1, hits give low values 0.0549 | S. cerevisiae deletion strains, locus YNR052C, strain pop2, hits give low values 0.0601 | S. cerevisiae deletion strains, locus YOL006C, strain TOP1, hits give low values 0.0896 | S. cerevisiae deletion strains, locus YOL012C, strain htz1 0.179 | S. cerevisiae deletion strains, locus YOL147C, strain pex11, hits give low values 0.0594 | S. cerevisiae deletion strains, locus YOR001W, strain rrp6, hits give low values 0.0656 | S. cerevisiae deletion strains, locus YOR061W, strain CKA2, hits give low values 0.0451 | S. cerevisiae deletion strains, locus YOR069W, strain VPS5, hits give low values 0.0465 | S. cerevisiae deletion strains, locus YOR070C, strain gyp1, hits give low values 0.0589 | S. cerevisiae deletion strains, locus YOR080W, strain dia2, hits give low values 0.067 | S. cerevisiae deletion strains, locus YOR083W, strain WHI5, hits give low values 0.0647 | S. cerevisiae deletion strains, locus YOR106W, strain vam3, hits give low values 0.061 | S. cerevisiae deletion strains, locus YOR136W, strain idh2, hits give low values 0.0736 | S. cerevisiae deletion strains, locus YOR144C, strain elg1, hits give low values 0.0615 | S. cerevisiae deletion strains, locus YOR184W, strain ser1, hits give low values 0.0681 | S. cerevisiae deletion strains, locus YOR231W, strain MKK1, hits give low values 0.103 | S. cerevisiae deletion strains, locus YOR265W, strain rbl2, hits give low values 0.0567 | S. cerevisiae deletion strains, locus YOR270C, strain vph1, hits give low values 0.0916 | S. cerevisiae deletion strains, locus YOR290C, strain snf2, hits give low values 0.0706 | S. cerevisiae deletion strains, locus YOR316C, strain cot1, hits give low values 0.0552 | S. cerevisiae deletion strains, locus YPL051W, strain arl3, hits give low values 0.0635 | S. cerevisiae deletion strains, locus YPL055C, strain LGE1, hits give low values 0.0716 | S. cerevisiae deletion strains, locus YPL078C, strain atp4, hits give low values 0.0627 | S. cerevisiae deletion strains, locus YPL106C, strain sse1, hits give low values 0.1 | S. cerevisiae deletion strains, locus YPL240C, strain hsp82, hits give low values 0.0673 | S. cerevisiae deletion strains, locus YPL241C, strain CIN2, hits give low values 0.0518 | S. cerevisiae deletion strains, locus YPL256C, strain CLN2, hits give low values 0.125 | S. cerevisiae deletion strains, locus YPR119W, strain clb2, hits give low values 0.0622 | S. cerevisiae deletion strains, locus YPR141C, strain kar3, hits give low values 0.0653 | S. cerevisiae deletion strains, locus YPR163C, strain tif3, hits give low values 0.0696 | S. cerevisiae deletion strains, locus YPR167C, strain met16, hits give low values 0.0614 | S. cerevisiae deletion strains, strain wtn01, hits give low values 0.0602 | S. cerevisiae strains, strain wild type, hits give low values 0.0482
